In PubChem BioAssay AID488900 (National Center for Advancing Translational Sciences (NCATS), 2010) one finds Potency data, which are given here for one molecule.

Records with an inconclusive call do not appear. The source made the active and inactive calls. The call rests on the fitted dose curve; in most records, active means well fitted curve in the direction sought with a large enough effect; inconclusive means small, poorly fitted or top-dose-only effect, or effect the other way, or another doubt; inactive means no such curve, though single readings can be large or run the other way.

A short description of the experiment: Secondary Assay for lipid storage modulators: Hela cell LDSA assay for probe SAR. The conditions noted are these: HeLa lipid droplet accumulation, BODIPY 493/503 cytometry, oleate-fed. From the text: NIH Molecular Libraries Probe Production Centers Network [MLPCN] NIH Chemical Genomics Center [NCGC] MLPCN Grant: 1 R03 MH085686-01 Assay Submitter (PI): Beller, Mathias; Max-Planck-Institut fur Biophysikalische Chemie NCGC Assay Overview: Storing lipids as a reservoir for energy or the anabolism of elementary metabolites is a common feature of probably all cells and is conserved from bacteria to humans. The universal cellular lipid storage organelle is the so-called lipid storage droplet (LD). Although ubiquitous, LDs share a simple structure composed of a hydrophobic core that harbors the storage lipids, which is shielded by a droplet-specific phospholipid monolayer to which proteins are attached. The current model of LD biogenesis involves an incorporation of the lipid core into the membrane leaflets of the endoplasmic reticulum (ER) followed by a subsequent budding-like maturation of a LD, which ultimately pinches off. […]
NCGC Assay Protocol Summary: The assay was performed with Hela cells, using an oleic acid feeding protocol similar to the S3 assay. […] Fluorescence was detected by excitation of the fluorophores with a 488-nm laser on an Acumen Explorer (TTP Lab Tech). […] Cells were detected using channel 3 (575-640 nm) with 5-um width and 100-um depth filters. The ratio of the number of objects in PMT channel 2 over the number of objects in PMT channel 3 was also calculated. […]

As to `CCC/C=C/C/C=C/C=C/C=N/NN=O`, the Potency is 11.2 nM (active).
